# TRb SRC2 PPI – TRbeta-SRC2 interaction inhibition | Potency, µM (highest dose often 106 µM), hits mostly inhibitors | actives 0.065% (n = 280,000) | TRbeta-SRC2 peptide binding, fluorescence polarization; receptor liganded with 1 µM T3 | P10828; further: nearly all actives have a fitted effect of over 50% in size
# Target sequence (P10828 whole entry, looked up): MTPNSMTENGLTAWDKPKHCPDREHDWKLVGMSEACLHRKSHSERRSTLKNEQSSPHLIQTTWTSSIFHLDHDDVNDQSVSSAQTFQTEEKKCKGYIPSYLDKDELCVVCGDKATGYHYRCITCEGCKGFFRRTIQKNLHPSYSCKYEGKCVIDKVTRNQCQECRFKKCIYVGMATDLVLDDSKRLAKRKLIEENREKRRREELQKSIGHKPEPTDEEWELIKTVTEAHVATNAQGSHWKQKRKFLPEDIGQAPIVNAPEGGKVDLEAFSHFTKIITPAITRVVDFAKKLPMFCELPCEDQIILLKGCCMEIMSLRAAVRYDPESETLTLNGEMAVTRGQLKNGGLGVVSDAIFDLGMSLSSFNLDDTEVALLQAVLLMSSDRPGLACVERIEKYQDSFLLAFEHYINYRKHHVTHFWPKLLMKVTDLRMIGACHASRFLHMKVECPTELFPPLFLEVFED
#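 Quantitative HTS by FP: 0.6 uM TRb LBD, 20 nM labeled SRC2 20-mer, 1 uM T3, 5% DMSO; 5 hr ambient incubation; % activity per concentration and potencies from concentration series.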
# Tau fluor cs – counter-screen for tau fibril formation inhibitors | tau K18 P301L Alexa594 fluorescence, heparin fibrillization | Potency, µM (doses to about 57.7 µM) | actives 0.93% (n = 280,000); further: nearly all actives have a fitted effect of over 55% in size
#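 Human K18 P301L tau (15 uM unlabeled plus 0.24 uM Alexa 594-labeled, final) in 100 mM sodium acetate pH 7 was mixed with compound and 20 uM heparin and incubated 6 hr at 37 C.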
# Tau fibril FP – tau fibrillization inhibition (FP). Potency, µM (highest dose often 57.7 µM), actives largely listed as inhibitors. P10636. actives 0.39% (n = 280,000). K18 P301L tau heparin fibrillization, Alexa594 FP, 6 h; further: nearly all actives have a fitted effect of over 55% in size
#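 Quantitative HTS format: compounds meet 15 uM recombinant K18 P301L tau and Alexa 594-tau tracer in 100 mM sodium acetate pH 7; 20 uM heparin triggers fibrillization at 37 C over 6 hr; FP gives the signal.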
# Tau ThT inhib – tau fibrillization inhibition (ThT binding); AID 1460; Potency, µM (top dose mostly 57.4 µM), most hits filed as inhibitors; actives 2.1% (n = 270,000); P10636; recombinant tau K18 P301L, heparin-induced fibrillization, ThT fluorescence; further: nearly all actives have a fitted effect of over 55% in size
#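 ThT emission at 510 nm, taken 1 hr after adding 30 uM dye, quantifies aggregates formed when 20 uM heparin acts on human tau K18 P301L for 6 hr at 37 C.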
# JMJD2E inh – inhibitors of human JMJD2E histone demethylase; JMJD2E catalytic domain, FDH-coupled NADH fluorescence (FDH is formaldehyde dehydrogenase); actives 1.6% (n = 230,000); B2RXH2; AID 2147; Potency, µM (top dose mostly 57.1 µM), hits mostly inhibitors; active means well fitted inhibition curve with a large enough effect, not every such curve was filed as active; inconclusive means small, poorly fitted or top-dose-only effect, or another doubt; inactive means no such curve, though single readings can be large or run the other way; further: nearly all actives have a fitted effect of over 50% in size
# TR SRC2 fluor cs – alters Texas Red total fluorescence, flagging assay interference | AID 1479 | actives 0.29% (n = 280,000) | TRb/SRC2 Texas Red total fluorescence interference | Potency, µM (doses to about 106 µM); active means well fitted curve in either direction with a large enough effect; inconclusive means small, poorly fitted or top-dose-only effect
#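 Flags fluorescent or light-absorbing compounds by total fluorescence, S + 2P, at 555 nm excitation and 632 nm emission. Mixture: 20 nM Texas Red SRC2 peptide, 0.6 uM human TRb LBD, 1 uM T3, 5% DMSO; compound exposure 5 h at ambient temperature.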
# Hits are given with their value; 0 = inactive; ? = inconclusive; - = no result given; [ ] = remark or other dose. Most compounds without a hit are left out; they make up all but 3.5% or so of the library. Unless noted, the call rests on the fitted dose curve; in most records, active means well fitted curve in the direction sought with a large enough effect; inconclusive means small, poorly fitted or top-dose-only effect, or another doubt; inactive means no such curve, though single readings can be large; an effect the other way counts as inactive or inconclusive.
SMILES,TRb SRC2 PPI,Tau fluor cs,Tau fibril FP,Tau ThT inhib,JMJD2E inh,TR SRC2 fluor cs
CN(C)c1ccc(O)c2c1C[C@H]1C[C@H]3[C@@H](N(C)C)C(=O)C(C(N)=O)=C(O)[C@]3(O)C(=O)C1=C2O,0,-,-,-,?,0
CC1=C(C)C(c2ccccc2)NC(=S)N1 (configuration not stated),0,0,0,0,0,0
Cc1ccc(NC(=O)Cn2cc(S(=O)(=O)c3ccc(C)cc3)c(=O)c3cc(F)ccc32)cc1,0,0,0,0,0,0
CCC(Sc1nnc2c3ccccc3n(CC)c2n1)C(=O)Nc1nnc(C(C)C)s1 (configuration not stated),0,0,0,0,-,0
O=C(NCC1CCCO1)C(=O)NCC(c1ccco1)N1CCN(c2ccc(F)cc2)CC1 (configuration not stated),0,0,0,0,0,0
O=C(CN1CCCc2ccccc21)N/N=C/c1ccccc1,0,?,0,?,0,0
C=C(C)CSc1nc(-c2ccccc2)cc(-c2ccc(OC)cc2)c1C#N,0,0,?,0,-,0
CCCOC(=O)c1ccc(Oc2c(-c3ccc(O)cc3O)n[nH]c2C)cc1,0,0,0,0,0,0
Cc1cc(C)cc(NC(=O)CSc2nnc(Cn3c(=O)sc4ccccc43)n2C)c1,0,0,0,0,0,0
CCC(CC)C(=O)Nc1cc(-c2nc3cccnc3s2)ccc1C,0,0,0,0,-,0
[O-]c1c[n+](-c2ccc(-[n+]3cc([O-])on3)cc2)no1,0,0,0,?,25µM,0
O=C(Nc1ccc2c(c1)N(C1CCCC1)C(=O)c1ccccc1S2)c1cccc(F)c1,0,0,?,0,-,0
CN(C)CCCn1cc(C2=C(c3c[nH]c4ccccc34)C(=O)NC2=O)c2ccccc21,0,20µM[quencher],0,13µM,0,0
COC(=O)c1cc(NC(=O)Nc2cccc(Cl)c2)ccc1Cl,0,7.94µM[quencher],7.94µM,?,0,0
COc1cc(O)cc2cc3c(c(O)c12)C(=O)CC(C)(O)O3 (configuration not stated),0,?,0,25.1µM,?,0
O=C(c1cnc2cc(-c3ccccc3)nn2c1)c1cc([N+](=O)[O-])ccc1O,0,0,0,?,-,0
COc1ccc(Nc2nc3ccccc3nc2NS(=O)(=O)c2cccs2)cc1,0,?,0,14.1µM,?,0
O=C(O)C1CC(=O)N(c2ccc3c(c2)OCCO3)C1 (configuration not stated),0,0,0,0,0,0
CCC1CN(C(=O)N2CCC(C(=O)N3CCN(c4ccc(F)cc4)CC3)CC2)c2ccccc2O1 (configuration not stated),0,2.5µM[quencher],0,0,-,0
COc1ccc(-c2[nH]c(-c3ccc(OC)c(OC)c3)nc2SCC(=O)Nc2ccccc2)cc1,0,6.31µM[quencher],0,0,-,0
CCNc1ccccc(C(=O)/C=C/c2ccc3c(c2)OCO3)c1=O,0,?,?,14µM,20µM,0
CCOc1ccc(S(=O)(=O)N(C(=O)c2ccco2)c2cc3sc(=O)oc3c3ccccc23)cc1,0,0,28.2µM,14.1µM,15.8µM,0
Cc1cc(-c2ccccc2)c(C#N)c(=S)[nH]1,0,0,0,0,0,0
COc1ccc(S(=O)(=O)N(C(=O)C(C)C)c2ccc3oc(=O)sc3c2)cc1,0,0,0,?,0,0
O=C1C[C@H](c2ccccc2)Oc2cc(O)cc(O)c21,0,?,0,0,0,0
SMILES,TRb SRC2 PPI,Tau fluor cs,Tau fibril FP,Tau ThT inhib,JMJD2E inh,TR SRC2 fluor cs
CCc1cc(-c2n[nH]c(C)c2Oc2ccc(C(C)C)cc2)c(O)cc1O,0,7.1µM[quencher],?,28µM,0,0
COc1ccc(NC(=O)CSc2nc(-c3ccc(OC)c(OC)c3)[nH]c2-c2ccc(C)cc2)cc1,0,4.47µM[quencher],0,0,-,0
COc1ccc(NC(=O)c2ccco2)cc1NC(=O)c1ccco1,0,0,0,0,0,0
O=C(O)c1ccccc1NS(=O)(=O)c1ccc(NNC(=S)Nc2ccc(OC(F)F)cc2)c([N+](=O)[O-])c1,0,10µM[quencher],25.1µM,7.08µM,0,?
COc1ccc(C(=O)/C(=C/O)N=Nc2ccc(F)cc2)cc1,0,0,0,28µM,0,0
Cc1cc(NCc2ccccc2)nc(-c2ccccc2O)n1,0,13µM[quencher],?,?,?,0
COc1cc(OC)c(NS(=O)(=O)c2cc3c(cc2C)NC(=O)CO3)cc1Cl,0,0,0,0,-,0

# Assay outcomes as filed in PubChem BioAssay.
